Experimental findings from PubChem BioAssay (EPA / NIEHS) are described below.

Where a structure was tested more than once in an assay, its records may differ in their call. Activity calls are given as the source filed them. The calls were made as follows: active = hit-call score of the fitted dose curve at least 0.9, where 1 is the maximum; inactive = score below 0.9.

This assay in a line: ATG_Oct_MLP_CIS: Attagene CIS-FACTORIAL HepG2 Assay for human Octamer-Binding Transcription Factor (Oct) (AID 2282993). To be noted: HepG2 Attagene cis-factorial Oct reporter, mRNA; actives raise or lower the signal. The gist of the method:
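HepG2 cells transiently transfected with cis-promoter-driven multiplexed reporter transcription units, dosed for 24 h. Reporter mRNA quantified by RT-PCR, fluorescent labelling, HpaI digestion and capillary electrophoresis; bidirectional fits versus DMSO baseline.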
For the molecule `CCCCOC(=O)C(C)OC(=O)CCC` (centres undefined), the result was inactive.

As for `CC(=N[Si](C)(C)C)O[Si](C)(C)C`, the molecule was classed as inactive. Same read-out and setting: in the case of `C/C=C(\C)C(=O)OC/C=C(\C)CCC=C(C)C` it was “inactive”; in that of `CC(C)N(c1ccccc1)C(C)C`, “inactive”. On to `OCCCO`, for which the molecule was called inactive. Regarding `Nc1ccc(N)c([N+](=O)[O-])c1`, the call was inactive.

With `COc1ccc(OC)cc1`, the outcome was inactive.

Take `CC(C)COC(=O)c1ccccc1O`: the molecule was called inactive.

In the case of `c1coc(CNc2ncnc3nc[nH]c23)c1`, the outcome was inactive. Take `CC(=O)CCC(=O)O`: the molecule was classed as inactive. Turning to `CC1=CC(O)CC(C)(C)C1` (centres undefined), the molecule was called inactive.

On to `CCCC[N+](C)(CCCC)CCCC`, for which the molecule was classed as inactive.

`N=C1N=C(N)c2ccccc21`: the molecule was classed as inactive. Still for that read-out and setting: the same measure for `[Cu+]`: “inactive”; for `CCOC(=O)CC(C)C`: “inactive”; for `C1=COCCC1`: “inactive”. Same read-out and setting: in the case of `NC(N)=NC(N)=NCCc1ccccc1` it was “inactive”. As to `CC(C)(C)c1cc(CCC(=O)OCCSCCOC(=O)CCc2cc(C(C)(C)C)c(O)c(C(C)(C)C)c2)cc(C(C)(C)C)c1O`, the outcome was inactive. Regarding `O=C(C=Cc1ccccc1)OCCCc1ccccc1`, the outcome was inactive. In the case of `CC/C=C\CCOC(=O)C(C)C`, the result was inactive. Take `CCCCCCC(C)O` (centres undefined): the molecule was classed as inactive. As to `CC(C)(C)c1cccc(O)c1`, the result was inactive. Take `CC(C)(O)C(=O)c1ccc(OCCO)cc1`: the outcome was inactive. As for `Cc1ccc(C(C)(C)O)cc1`, the result was inactive. `NC(=O)c1cnccn1`: the molecule was classed as inactive.

As for `CCCCCCCCCCCCN1CCOCC1`, the AC50 was 45.4 µM (active).

On to `O=C(c1ccc(OCCN2CCCCC2)cc1)c1c(-c2ccc(O)cc2)sc2cc(O)ccc12`, for which the AC50 was 8.87 µM (active) [middle of 4 runs] and the molecule was classed as inactive. With `CC/C(=C(\c1ccccc1)c1ccc(OCCN(C)C)cc1)c1ccccc1`, the result was inactive.
